Laboratory results taken from PubChem BioAssay (Tox21).
Where “and” joins values, the source holds several entries; their conditions need not be identical. Equal entries are not always repeated. Calls of active or inactive are those of the source. A call without a number means that no potency is given here. The call rests on the fitted dose curve; in most records, active means well fitted curve in the direction sought with a large enough effect in the repeat runs; inconclusive means weak or mixed curves; inactive means flat fitted curve, though single readings scatter.

Test: qHTS assay to test for compound auto fluorescence at 535 nm (green) in HEK293 cell free culture (AID 720682)
Conditions: cell-free medium, green autofluorescence 485/535 nm; series mostly up to 91.3 µM
Excerpt: U.S. Tox21 Program National Center for Advancing Translational Sciences [NCATS] NIH Chemical Genomics Center [NCGC] U.S. Environmental Protection Agency [EPA] National Institutes of Environmental Health Sciences [NIEHS] National Toxicology Program [NTP] U.S. Food and Drug Administration [FDA] Tox21 Assay Overview: Compound auto fluorescence often interferes with screening of the compound library against various biological targets and signaling pathways. Some of these compounds may have fluorophoric properties. Such properties may interfere with the assay outputs resulting in false positives and/or negatives. To decrease such complications and ensure the compound activities are relevant in terms of biological response, the Tox21 10K compound library was screened for auto fluorescence. From the fluorophores used as reporter signals in our screening assays, the auto fluorescence equivalencies of compounds against three fluorophores have been evaluated: Triamterene, Fluorescein and Rose Bengal sodium for blue, green and red fluorescence, respectively. The fluorescence intensities were measured using Excitation/Emission wavelengths at 405/460nm, 485/535nm and 540/590nm for blue, green and red labels, respectively. This assay includes the green fluorescence data.
Tox21 Assay Protocol Summary: 5 uL of culture medium (DMEM containing 10% FBS) per well was dispensed into black wall/clear bottom 1536-well plates using a Multidrop Combi Dispenser (ThermoFisher Scientific, Waltham, MA). After 23 nL compound or DMSO vehicle was transferred into assay plate by a pintool work station (Kalypsys, San Diego, CA), fluorescence intensities in the assay plates were measured by an Envision (PerkinElmer, Shelton, CT) plate reader using three labels for measuring blue, green and red fluorescence at […] 460, 535 and 590nm respectively.
Potency means the concentration at half of the fitted maximal effect; tags describe the fitted curve by direction and shape or compound fluorescence and quenching.

For `CCCCCCCCCCCCCO`, which Potency is on record?
Its Potency is “inactive”.

With `C1COCCN1` as the compound, how does the Potency read?
The Potency was “inactive”.

With `CCCCCC=O` as the compound, how does the Potency read?
The Potency was “inactive”.

For `CC1(C)OC(=O)NC1=O`, which Potency is on record?
Its Potency is “inactive”.

Which Potency does the source give for `CCC(Cc1c(I)cc(I)c(N)c1I)C(=O)O` (stereo not given) here?
The Potency was “inactive”.

Which Potency does the source give for `Cc1ccc2c(c1)C(=O)OC2=O` here?
The Potency was “inactive”.

For `Oc1c(Cl)ccc(Cl)c1Cl`, which Potency is on record?
Its Potency is “inactive”.

With `O=C1CCc2ccccc2O1` as the compound, how does the Potency read?
The Potency was “inactive”.

With `CCCN1C=CN(C)C1` as the compound, how does the Potency read?
The Potency was “inactive”.

For `CC(C)=CCO`, which Potency is on record?
The Potency was “inactive”.

For `COc1ccc(-c2coc3cc(O)cc(O)c3c2=O)cc1`, which Potency is on record?
The Potency was “inactive”.

With `CCCCCC1C(=O)CCC1CC(=O)OC` (stereo not given) as the compound, how does the Potency read?
Its Potency is “inactive”.

Which Potency does the source give for `C1CN(SSN2CCOCC2)CCO1` here?
The Potency was “inactive”.

Which Potency does the source give for `CCCCCCC(C)O` (stereo not given) here?
Its Potency is “inactive”.

For `O=C(O)c1ccc(O)cc1`, which Potency is on record?
Its Potency is “inactive”.

For `Nc1ccc(N)c(Cl)c1`, which Potency is on record?
Its Potency is “inactive”.

Which Potency does the source give for `O=[Se](O)O` here?
Its Potency is “inactive”.

Which Potency does the source give for `C=C[C@H]1CN2CC[C@H]1C[C@@H]2[C@@H](O)c1ccnc2ccc(OC)cc12` here?
The Potency was “inactive”.

For `CN(C)CCCN1c2ccccc2Sc2ccc(Cl)cc21`, which Potency is on record?
The Potency was “inactive”.

For `NCCN`, which Potency is on record?
The Potency was “inactive”.

With `NCCS(=O)(=O)O` as the compound, how does the Potency read?
The Potency was “inactive”.

For `Nc1cc([N+](=O)[O-])ccc1C(=O)O`, which Potency is on record?
Its Potency is “inactive”.

For `Nc1cc(Cl)c(N)c(Cl)c1`, which Potency is on record?
Its Potency is “inactive”.

Which Potency does the source give for `Cc1ccc([N+](=O)[O-])c(C)c1` here?
Its Potency is “inactive”.

With `C[C@]12CC[C@@H]3c4ccc(O)cc4CC[C@H]3[C@@H]1CC[C@@H]2O` as the compound, how does the Potency read?
The Potency was “inactive”.

For `CC/C=C\C/C=C\C/C=C\CCCCCCCC(=O)O`, which Potency is on record?
The Potency was “inactive”.

Which Potency does the source give for `CCCCCCCC/C=C\CCCCCCCC(=O)O` here?
The Potency was “inactive”.

For `CC1(C)C(C=C(Cl)Cl)C1C(=O)OCc1cccc(Oc2ccccc2)c1` (stereo not given), which Potency is on record?
The Potency was “inactive”.

Which Potency does the source give for `Cc1ccc(N)c([N+](=O)[O-])c1` here?
The Potency was “inactive”.

Which Potency does the source give for `O=C1OC2(c3ccccc31)c1cc(I)c(O)c(I)c1Oc1c2cc(I)c(O)c1I` here?
Its Potency is 12.6 µM [fluorescent] (active) and 8.91 µM [fluorescent] (active) and 15.8 µM [fluorescent] (active).

For `C=C[Si](OCCOC)(OCCOC)OCCOC`, which Potency is on record?
The Potency was “inactive”.

Which Potency does the source give for `CCCCCCOCCOCCO` here?
Its Potency is “inactive”.

Which Potency does the source give for `C[C@]12C=CC(=O)C=C1CC[C@H]1[C@@H]3C[C@@H](O)[C@](O)(C(=O)CO)[C@@]3(C)C[C@H](O)[C@@]12F` here?
The Potency was “inactive”.

Which Potency does the source give for `OC[C@@H](O)[C@@H](O[C@@H]1O[C@H](CO)[C@H](O)[C@H](O)[C@H]1O)[C@H](O)[C@@H](O)CO` here?
The Potency was “inactive”.

For `CN(C)C`, which Potency is on record?
The Potency was “inactive”.

With `Nc1ccc(O)c(N)c1` as the compound, how does the Potency read?
The Potency was “inactive”.

Which Potency does the source give for `CCCCCCCCCCCCO` here?
Its Potency is “inactive”.

For `CC/C(=C(/CC)c1ccc(O)cc1)c1ccc(O)cc1`, which Potency is on record?
Its Potency is “inactive”.

For `C=CCNCC=C`, which Potency is on record?
The Potency was “inactive”.

With `Cc1ccc(/C(=C\CN2CCCC2)c2ccccn2)cc1` as the compound, how does the Potency read?
The Potency was “inactive”.
